Measurements reported in PubChem BioAssay AID1159580 (chemical genetic matrix, 2015).
Screen size: about 5,500 compounds; about 2,000 (36%) were called active. Not shown: some 18% with an inconclusive outcome. No stated cut-off is given here; in the data, active means normalized growth mostly below about 0.91 (no sharp cut-off); inconclusive means no clear call, values can overlap the other calls; inactive means mostly above about 0.92. The list shows a part of the results.

Assay: chemical genetic growth profiling, strain panel (AID 1159580);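 further: tested at 20 µM; growth read once vehicle control cultures reached saturation at 30 °C; 1 = growth at the plate median or of vehicle wells; lower values mean less growth of the strain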
Settings: growth OD
[1] = S. cerevisiae deletion strains, locus YHR030C, strain SLT2, active compounds read low
[2] = S. cerevisiae deletion strains, locus YJL095W, strain BCK1, active compounds read low

Measured: normalized growth

C=Cc1c(C)c2cc3nc(c4c5[nH]c(cc6nc(cc1[nH]2)C(C)=C6CC)c(C)c5C(=O)[C@@H]4C(=O)OC)[C@@H](CCC(=O)OC/C=C(\C)CCCC(C)CCCC(C)CCCC(C)C)[C@@H]3C (some centres undefined)
inactive: [1] 0.987 | S. cerevisiae deletion strains, locus YHR079C, strain IRE1, active compounds read low 0.972 | [2] 0.978 | S. cerevisiae deletion strains, locus YJR066W, strain TOR1, active compounds read low 0.934 | S. cerevisiae deletion strains, locus YLR113W, strain HOG1, active compounds read low 0.957 | S. cerevisiae deletion strains, locus YNL183C, strain NPR1, active compounds read low 0.935 | S. cerevisiae deletion strains, locus YOR231W, strain MKK1, active compounds read low 0.954 | S. cerevisiae deletion strains, locus YPL256C, strain CLN2, active compounds read low 0.965

CCC(C)C(=O)O[C@H]1[C@H](O)C2C(CN3CC(C)CCC3[C@@]2(C)O)C2C[C@]34O[C@]5(O)C(OC(=O)C(C)(O)C(C)O)CC[C@@]3(C)C5C(OC(C)=O)[C@@H](OC(C)=O)C4[C@@]21O (some centres undefined)
inactive: S. cerevisiae deletion strains, locus YAL013W, strain DEP1, active compounds read low 1.01 | S. cerevisiae deletion strains, locus YBR021W, strain FUR4, active compounds read low 0.996 | S. cerevisiae deletion strains, locus YBR229C, strain ROT2, active compounds read low 1 | S. cerevisiae deletion strains, locus YCL029C, strain bik1, active compounds read low 1 | S. cerevisiae deletion strains, locus YDL035C, strain GPR1, active compounds read low 1.02 | S. cerevisiae deletion strains, locus YDL074C, strain BRE1, active compounds read low 1.01 | S. cerevisiae deletion strains, locus YDL101C, strain DUN1, active compounds read low 1.01 | S. cerevisiae deletion strains, locus YDL134C, strain PPH21, active compounds read low 1.01 | S. cerevisiae deletion strains, locus YDL185W, strain tfp1, active compounds read low 0.999 | S. cerevisiae deletion strains, locus YDL192W, strain arf1, active compounds read low 1 | S. cerevisiae deletion strains, locus YDR101C, strain arx1, active compounds read low 0.986 | S. cerevisiae deletion strains, locus YDR150W, strain NUM1, active compounds read low 1.01 | S. cerevisiae deletion strains, locus YDR162C, strain NBP2, active compounds read low 1.01 | S. cerevisiae deletion strains, locus YDR318W, strain mcm21, active compounds read low 0.998 | S. cerevisiae deletion strains, locus YDR388W, active compounds read low 1 | S. cerevisiae deletion strains, locus YDR502C, strain sam2, active compounds read low 0.996 | S. cerevisiae deletion strains, locus YEL061C, strain CIN8, active compounds read low 1.01 | S. cerevisiae deletion strains, locus YER110C, active compounds read low 0.994 | S. cerevisiae deletion strains, locus YER155C, strain BEM2, active compounds read low 1 | S. cerevisiae deletion strains, locus YER167W, strain BCK2, active compounds read low 1.07 | S. cerevisiae deletion strains, locus YGL078C, strain dbp3, active compounds read low 1 | S. cerevisiae deletion strains, locus YGL086W, strain mad1, active compounds read low 1 | S. cerevisiae deletion strains, locus YGL248W, strain PDE1, active compounds read low 1.01 | S. cerevisiae deletion strains, locus YGR078C, strain PAC10, active compounds read low 1.01 | S. cerevisiae deletion strains, locus YGR135W, strain pre9, active compounds read low 0.997 | S. cerevisiae deletion strains, locus YGR229C, strain SMI1, active compounds read low 1.03 | S. cerevisiae deletion strains, locus YGR252W, strain gcn5, active compounds read low 1.01 | [1] 1 | S. cerevisiae deletion strains, locus YHR079C, strain IRE1 (second series), active compounds read low 0.998 | S. cerevisiae deletion strains, locus YHR094C, strain hxt1, active compounds read low 1 | S. cerevisiae deletion strains, locus YHR129C, strain ARP1, active compounds read low 1 | S. cerevisiae deletion strains, locus YHR200W, strain rpn10, active compounds read low 1 | S. cerevisiae deletion strains, locus YIL066C, strain RNR3, active compounds read low 1.01 | S. cerevisiae deletion strains, locus YIL073C, strain SPO22, active compounds read low 1.02 | S. cerevisiae deletion strains, locus YIL125W, strain kgd1, active compounds read low 1.01 | S. cerevisiae deletion strains, locus YIR030C, strain dcg1, active compounds read low 0.991 | [2] 0.994 | S. cerevisiae deletion strains, locus YJL134W, strain LCB3, active compounds read low 1.01 | S. cerevisiae deletion strains, locus YJL168C, strain set2, active compounds read low 1 | S. cerevisiae deletion strains, locus YJL187C, strain SWE1 (second series), active compounds read low 1.01 | S. cerevisiae deletion strains, locus YJR043C, strain POL32, active compounds read low 0.984 | S. cerevisiae deletion strains, locus YJR075W, strain HOC1, active compounds read low 1.01 | S. cerevisiae deletion strains, locus YKL009W, strain mrt4, active compounds read low 1 | S. cerevisiae deletion strains, locus YKL068W, active compounds read low 1.01 | S. cerevisiae deletion strains, locus YKL085W, strain MDH1 (second series), active compounds read low 1 | S. cerevisiae deletion strains, locus YKL085W, strain MDH1, active compounds read low 1 | S. cerevisiae deletion strains, locus YKL190W, strain CNB1, active compounds read low 1.01 | S. cerevisiae deletion strains, locus YKR001C, strain vps1, active compounds read low 0.98 | S. cerevisiae deletion strains, locus YLR039C, strain RIC1, active compounds read low 1 | S. cerevisiae deletion strains, locus YLR058C, strain SHM2, active compounds read low 1.01 | S. cerevisiae deletion strains, locus YLR102C, strain apc9, active compounds read low 1 | S. cerevisiae deletion strains, locus YLR262C, strain YPT6, active compounds read low 0.996 | S. cerevisiae deletion strains, locus YLR268W, strain sec22, active compounds read low 0.981 | S. cerevisiae deletion strains, locus YLR330W, strain CHS5, active compounds read low 1.02 | S. cerevisiae deletion strains, locus YLR342W, strain FKS1 (second series), active compounds read low 1 | S. cerevisiae deletion strains, locus YLR371W, strain rom2, active compounds read low 1 | S. cerevisiae deletion strains, locus YLR418C, strain cdc73, active compounds read low 1 | S. cerevisiae deletion strains, locus YML016C, strain PPZ1, active compounds read low 1 | S. cerevisiae deletion strains, locus YML032C, strain rad52, active compounds read low 0.991 | S. cerevisiae deletion strains, locus YML124C, strain tub3, active compounds read low 0.996 | S. cerevisiae deletion strains, locus YMR078C, strain ctf18, active compounds read low 1.01 | S. cerevisiae deletion strains, locus YMR223W, strain ubp8, active compounds read low 0.999 | S. cerevisiae deletion strains, locus YMR263W, strain SAP30, active compounds read low 1 | S. cerevisiae deletion strains, locus YMR307W, strain GAS1, active compounds read low 0.987 | S. cerevisiae deletion strains, locus YNL067W, strain RPL9B, active compounds read low 1 | S. cerevisiae deletion strains, locus YNL128W, strain TEP1, active compounds read low 1.02 | S. cerevisiae deletion strains, locus YNL153C, strain GIM3, active compounds read low 0.996 | S. cerevisiae deletion strains, locus YNL233W, strain BNI4, active compounds read low 1.01 | S. cerevisiae deletion strains, locus YNL250W, strain rad50, active compounds read low 0.99 | S. cerevisiae deletion strains, locus YNL271C, strain bni1, active compounds read low 0.992 | S. cerevisiae deletion strains, locus YNL298W, strain CLA4, active compounds read low 0.986 | S. cerevisiae deletion strains, locus YNL307C, strain MCK1, active compounds read low 1.01 | S. cerevisiae deletion strains, locus YNL322C, strain KRE1, active compounds read low 1.01 | S. cerevisiae deletion strains, locus YNR052C, strain pop2, active compounds read low 1 | S. cerevisiae deletion strains, locus YOL006C, strain TOP1, active compounds read low 1.02 | S. cerevisiae deletion strains, locus YOL012C, strain htz1 0.933 | S. cerevisiae deletion strains, locus YOL147C, strain pex11, active compounds read low 0.996 | S. cerevisiae deletion strains, locus YOR061W, strain CKA2, active compounds read low 1.01 | S. cerevisiae deletion strains, locus YOR069W, strain VPS5, active compounds read low 1.01 | S. cerevisiae deletion strains, locus YOR136W, strain idh2, active compounds read low 1 | S. cerevisiae deletion strains, locus YOR144C, strain elg1, active compounds read low 0.996 | S. cerevisiae deletion strains, locus YOR184W, strain ser1, active compounds read low 1.02 | S. cerevisiae deletion strains, locus YOR316C, strain cot1, active compounds read low 1 | S. cerevisiae deletion strains, locus YPL055C, strain LGE1, active compounds read low 1.03 | S. cerevisiae deletion strains, locus YPL241C, strain CIN2, active compounds read low 1.01 | S. cerevisiae deletion strains, locus YPR119W, strain clb2, active compounds read low 1 | S. cerevisiae deletion strains, locus YPR141C, strain kar3, active compounds read low 0.996 | S. cerevisiae deletion strains, locus YPR163C, strain tif3, active compounds read low 0.996 | S. cerevisiae deletion strains, locus YPR167C, strain met16, active compounds read low 1.01 | S. cerevisiae deletion strains, strain wtn01, active compounds read low 0.997 | S. cerevisiae strains, strain wild type, active compounds read low 1.01
